# ± gives the standard deviation of the averaged measurements.
# How the values were obtained:
# Assay in all cases: promoter activity interaction Z-score (Lux/OD deviation from empty-vector control); higher = stronger promoter induction by the compound
# [1] = tested on: E. coli BW25113 acrABp lux reporter
# How it was run: (§1)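 E. coli BW25113 luxCDABE reporter strains grew at 37°C in 40 µl LB Lennox in 384-well plates, with OD600 and luminescence read every 30 min for 12 h. After integration over 0–8 h for wild type or 1–9 h for deletion strains, wells under 10% of the median growth value were removed. Each score is the Z-transformed residual of growth-normalised luminescence fitted against a control.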
# [2] = tested on: E. coli BW25113 marRABp lux reporter
# How it was run: as §1
# [3] = tested on: E. coli BW25113 micFp lux reporter
# How it was run: as §1
# [4] = tested on: E. coli BW25113 ompFp lux reporter
# How it was run: as §1
# [5] = tested on: E. coli BW25113 robp lux reporter
# How it was run: as §1
# [6] = tested on: E. coli BW25113 soxSp lux reporter
# How it was run: as §1
# [7] = tested on: E. coli BW25113 tolCp lux reporter
# How it was run: as §1
# [8] = 17.3 µg/ml, genetic background: wild type
# [9] = 17.3 µg/ml, genetic background: ΔmarA
# [10] = 17.3 µg/ml, genetic background: Δrob
# [11] = 17.3 µg/ml, genetic background: ΔsoxS
# [12] = 34.5 µg/ml, genetic background: wild type
# [13] = 34.5 µg/ml, genetic background: ΔmarA
# [14] = 34.5 µg/ml, genetic background: Δrob
# [15] = 34.5 µg/ml, genetic background: ΔsoxS
# [16] = 69.1 µg/ml, genetic background: wild type
# [17] = 69.1 µg/ml, genetic background: ΔmarA
# [18] = 69.1 µg/ml, genetic background: Δrob
# [19] = 69.1 µg/ml, genetic background: ΔsoxS
# [20] = 138.1 µg/ml, genetic background: wild type
# [21] = 138.1 µg/ml, genetic background: ΔmarA
# [22] = 138.1 µg/ml, genetic background: Δrob
# [23] = 138.1 µg/ml, genetic background: ΔsoxS
smiles,measurement,setting,value
O=C(O)c1ccccc1O [Salicylate],promoter activity interaction Z-score,[1]; [8],-0.103 ± 0.014
same,promoter activity interaction Z-score,[1]; [9],-0.589 ± 0.63
same,promoter activity interaction Z-score,[1]; [10],-0.226 ± 0.24
same,promoter activity interaction Z-score,[1]; [11],-0.152 ± 0.11
same,promoter activity interaction Z-score,[1]; [12],-0.242 ± 0.057
same,promoter activity interaction Z-score,[1]; [13],-0.128 ± 0.11
same,promoter activity interaction Z-score,[1]; [14],-0.178 ± 0.057
same,promoter activity interaction Z-score,[1]; [15],-0.392 ± 0.55
same,promoter activity interaction Z-score,[1]; [16],-0.168 ± 0.043
same,promoter activity interaction Z-score,[1]; [17],-0.559 ± 0.22
same,promoter activity interaction Z-score,[1]; [18],-0.327 ± 0.03
same,promoter activity interaction Z-score,[1]; [19],-0.194 ± 0.22
same,promoter activity interaction Z-score,[1]; [20],1.16 ± 0.76
same,promoter activity interaction Z-score,[1]; [21],0.299 ± 0.12
same,promoter activity interaction Z-score,[1]; [22],0.954 ± 0.4
same,promoter activity interaction Z-score,[1]; [23],1.34 ± 0.39
same,promoter activity interaction Z-score,[2]; [8],0.135 ± 0.01
same,promoter activity interaction Z-score,[2]; [9],0.0581 ± 0.22
same,promoter activity interaction Z-score,[2]; [10],0.184 ± 0.16
same,promoter activity interaction Z-score,[2]; [11],-0.0106 ± 0.075
same,promoter activity interaction Z-score,[2]; [12],0.214 ± 0.13
same,promoter activity interaction Z-score,[2]; [13],0.401 ± 0.26
same,promoter activity interaction Z-score,[2]; [14],0.526 ± 0.052
same,promoter activity interaction Z-score,[2]; [15],0.404 ± 0.12
same,promoter activity interaction Z-score,[2]; [16],0.771 ± 0.2
same,promoter activity interaction Z-score,[2]; [17],0.666 ± 0.1
same,promoter activity interaction Z-score,[2]; [18],0.852 ± 0.25
same,promoter activity interaction Z-score,[2]; [19],0.352 ± 0.1
same,promoter activity interaction Z-score,[2]; [20],7.4 ± 0.11
same,promoter activity interaction Z-score,[2]; [21],8.571 ± 0.071
same,promoter activity interaction Z-score,[2]; [22],6.24 ± 1.4
same,promoter activity interaction Z-score,[2]; [23],6.09 ± 1.6
same,promoter activity interaction Z-score,[3]; [8],0.432 ± 0.15
same,promoter activity interaction Z-score,[3]; [9],-0.066 ± 0.12
same,promoter activity interaction Z-score,[3]; [10],0.521 ± 0.42
same,promoter activity interaction Z-score,[3]; [11],0.0126 ± 0.12
same,promoter activity interaction Z-score,[3]; [12],0.534 ± 0.39
same,promoter activity interaction Z-score,[3]; [13],-0.0684 ± 0.18
same,promoter activity interaction Z-score,[3]; [14],0.624 ± 0.05
same,promoter activity interaction Z-score,[3]; [15],0.176 ± 0.22
same,promoter activity interaction Z-score,[3]; [16],0.858 ± 0.46
same,promoter activity interaction Z-score,[3]; [17],0.0541 ± 0.076
same,promoter activity interaction Z-score,[3]; [18],1.4 ± 0.11
same,promoter activity interaction Z-score,[3]; [19],0.648 ± 0.042
same,promoter activity interaction Z-score,[3]; [20],3.02 ± 0.49
same,promoter activity interaction Z-score,[3]; [21],0.477 ± 0.32
same,promoter activity interaction Z-score,[3]; [22],4.91 ± 0.15
same,promoter activity interaction Z-score,[3]; [23],3.15 ± 0.65
same,promoter activity interaction Z-score,[4]; [8],-0.258 ± 0.037
same,promoter activity interaction Z-score,[4]; [9],-0.336 ± 0.23
same,promoter activity interaction Z-score,[4]; [10],-0.349 ± 0.016
same,promoter activity interaction Z-score,[4]; [11],-0.27 ± 0.18
same,promoter activity interaction Z-score,[4]; [12],-0.259 ± 0.41
same,promoter activity interaction Z-score,[4]; [13],-0.439 ± 0.33
same,promoter activity interaction Z-score,[4]; [14],-0.523 ± 0.35
same,promoter activity interaction Z-score,[4]; [15],0.344 ± 0.3
same,promoter activity interaction Z-score,[4]; [16],-0.272 ± 0.29
same,promoter activity interaction Z-score,[4]; [17],-0.133 ± 0.11
same,promoter activity interaction Z-score,[4]; [18],0.0991 ± 0.22
same,promoter activity interaction Z-score,[4]; [19],0.35 ± 0.33
same,promoter activity interaction Z-score,[4]; [20],0.5 ± 0.64
same,promoter activity interaction Z-score,[4]; [21],-0.462 ± 0.05
same,promoter activity interaction Z-score,[4]; [22],0.991 ± 0.12
same,promoter activity interaction Z-score,[4]; [23],0.357 ± 1.6
same,promoter activity interaction Z-score,[5]; [8],0.135 ± 0.21
same,promoter activity interaction Z-score,[5]; [9],-0.248 ± 0.33
same,promoter activity interaction Z-score,[5]; [10],-0.0314 ± 0.15
same,promoter activity interaction Z-score,[5]; [11],-0.476 ± 0.16
same,promoter activity interaction Z-score,[5]; [12],-0.293 ± 0.019
same,promoter activity interaction Z-score,[5]; [13],0.052 ± 0.1
same,promoter activity interaction Z-score,[5]; [14],-0.218 ± 0.033
same,promoter activity interaction Z-score,[5]; [15],0.365 ± 0.091
same,promoter activity interaction Z-score,[5]; [16],-0.0138 ± 0.24
same,promoter activity interaction Z-score,[5]; [17],-0.259 ± 0.74
same,promoter activity interaction Z-score,[5]; [18],0.387 ± 0.029
same,promoter activity interaction Z-score,[5]; [19],-0.512 ± 0.077
same,promoter activity interaction Z-score,[5]; [20],-0.0563 ± 0.13
same,promoter activity interaction Z-score,[5]; [21],-0.611 ± 0.22
same,promoter activity interaction Z-score,[5]; [22],0.693 ± 0.087
same,promoter activity interaction Z-score,[5]; [23],-0.616 ± 0.21
same,promoter activity interaction Z-score,[6]; [8],0.0635 ± 0.14
same,promoter activity interaction Z-score,[6]; [9],-0.172 ± 0.0058
same,promoter activity interaction Z-score,[6]; [10],-0.0541 ± 0.36
same,promoter activity interaction Z-score,[6]; [11],-0.237 ± 0.017
same,promoter activity interaction Z-score,[6]; [12],-0.0796 ± 0.076
same,promoter activity interaction Z-score,[6]; [13],-0.219 ± 0.049
same,promoter activity interaction Z-score,[6]; [14],-0.0336 ± 0.1
same,promoter activity interaction Z-score,[6]; [15],-0.0124 ± 0.14
same,promoter activity interaction Z-score,[6]; [16],-0.0424 ± 0.045
same,promoter activity interaction Z-score,[6]; [17],-0.126 ± 0.076
same,promoter activity interaction Z-score,[6]; [18],0.239 ± 0.18
same,promoter activity interaction Z-score,[6]; [19],0.207 ± 0.22
same,promoter activity interaction Z-score,[6]; [20],0.0689 ± 0.0036
same,promoter activity interaction Z-score,[6]; [21],0.491 ± 0.041
same,promoter activity interaction Z-score,[6]; [22],0.434 ± 0.012
same,promoter activity interaction Z-score,[6]; [23],0.177 ± 0.4
same,promoter activity interaction Z-score,[7]; [8],-0.0562 ± 0.66
same,promoter activity interaction Z-score,[7]; [9],-0.946 ± 0.55
same,promoter activity interaction Z-score,[7]; [10],0.0451 ± 0.3
same,promoter activity interaction Z-score,[7]; [11],0.372 ± 0.27
same,promoter activity interaction Z-score,[7]; [12],-0.65 ± 0.46
same,promoter activity interaction Z-score,[7]; [13],-0.0216 ± 0.48
same,promoter activity interaction Z-score,[7]; [14],-0.226 ± 0.041
same,promoter activity interaction Z-score,[7]; [15],0.227 ± 0.47
same,promoter activity interaction Z-score,[7]; [16],-0.276 ± 0.26
same,promoter activity interaction Z-score,[7]; [17],-0.251 ± 0.18
same,promoter activity interaction Z-score,[7]; [18],0.839 ± 0.021
same,promoter activity interaction Z-score,[7]; [19],0.668 ± 1.5
same,promoter activity interaction Z-score,[7]; [20],2.05 ± 1
same,promoter activity interaction Z-score,[7]; [21],-0.89 ± 0.018
same,promoter activity interaction Z-score,[7]; [22],1.38 ± 2
same,promoter activity interaction Z-score,[7]; [23],0.806 ± 0.32

# — the supplement of paper PMC12282887
